TDP1 cell noCPT: qHTS for Inhibitors of human tyrosyl-DNA phosphodiesterase 1 (TDP1): qHTS in cells in absence of CPT. 420,000 compounds, 15% hits. DT40 Tdp1-/- hTDP1 cells, no CPT, ATP luminescence, 48 h. AID 686978, 2013. Potency, µM (top dose mostly 46.2 µM), for inactives: at the top dose activity change, negative = growth inhibition, usual class: inhibitors; note: potency is the fitted concentration of half-maximal effect; nearly all actives have a fitted effect of over 55% in size
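Chicken DT40 Tdp1-/- cells complemented with human TDP1, screened without camptothecin (DMSO vehicle only), 400 cells/well. Compounds pin-transferred, cells incubated at 37 °C for at least 48 hr. Growth read as ATP-dependent luminescence (CellTiter-Glo, 30 min at RT).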
TDP1 block: qHTS Assay for Inhibitors of Tyrosyl-DNA Phosphodiesterase (TDP1) | Tyrosyl-DNA phosphodiesterase 1 (Homo sapiens), Q9NUW8 | recombinant TDP1, AlphaScreen DNA substrate cleavage | Potency, µM (titrated, usually from 130 µM), for the others: at the highest dose activity change, negative = inhibition, usual class: inhibitors | 350,000 compounds, 0.28% hits; note: potency is the fitted concentration of half-maximal effect; nearly all actives have a fitted effect of over 40% in size
Target sequence (Q9NUW8 whole entry, looked up): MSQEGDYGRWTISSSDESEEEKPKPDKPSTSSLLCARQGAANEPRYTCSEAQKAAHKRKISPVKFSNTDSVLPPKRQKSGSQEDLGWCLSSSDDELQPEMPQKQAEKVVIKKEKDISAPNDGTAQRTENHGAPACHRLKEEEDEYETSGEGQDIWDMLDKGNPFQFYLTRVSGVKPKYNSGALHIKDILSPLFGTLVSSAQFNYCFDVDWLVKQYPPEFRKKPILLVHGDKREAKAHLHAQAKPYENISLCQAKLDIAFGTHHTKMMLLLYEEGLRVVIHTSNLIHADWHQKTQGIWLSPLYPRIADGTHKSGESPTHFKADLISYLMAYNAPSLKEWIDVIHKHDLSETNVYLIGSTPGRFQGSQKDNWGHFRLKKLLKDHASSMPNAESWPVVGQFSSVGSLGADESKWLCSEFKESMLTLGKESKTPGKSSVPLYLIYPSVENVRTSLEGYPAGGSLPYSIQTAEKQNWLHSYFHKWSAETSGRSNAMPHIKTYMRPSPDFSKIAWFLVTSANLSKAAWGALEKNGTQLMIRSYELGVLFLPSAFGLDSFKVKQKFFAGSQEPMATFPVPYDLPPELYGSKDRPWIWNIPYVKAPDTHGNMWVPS
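AlphaScreen read-out: signal falls as enzyme removes the 3' tyrosine-FITC from a 5'-biotinylated DNA oligo (15 nM, 5 min, RT). Enzyme was E. coli-made recombinant Tdp1 at 1 nM, exposed to compound for 15 min beforehand; beads 10 ug/ml, 10 min.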
IL-1B inflam inh: qHTS for Inhibitors of Inflammasome Signaling: IL-1-beta AlphaLISA Primary Screen; 360,000 compounds, 4.7% hits; activity change, % at 57.5 µM; THP-1 LPS/ATP IL-1B secretion, AlphaLISA, 16 h; active compounds read low; AID 743279, 2014; in the data active = activity change below about -50%; inconclusive = mostly about -30% to -49%
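THP-1 cells pretreated 1 hr with compounds (up to 57.5 uM final), then stimulated with LPS (250 ng/mL final) plus ATP (1.25 mM final); secreted IL-1B measured by AlphaLISA after 16 hr, decreased signal indicating inhibition.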
ELG1 DNA repair: qHTS screen for small molecules that inhibit ELG1-dependent DNA repair in human embryonic kidney (HEK293T) cells expressing luciferase-tagged ELG1; HEK293T ELG1-luciferase reporter, luminescence, 16 h; DNA damage induced by 5-fluorouridine; Potency, µM (doses to about 46.1 µM), for the others: at the highest dose activity change, negative = inhibition, hits mostly inhibitors; 330,000 compounds, 2.3% hits; AID 504467, 2011; note: potency is the fitted concentration of half-maximal effect; nearly all actives have a fitted effect of over 55% in size
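Overnight (16 hr) co-exposure of 2,000 cells/well to 5-fluorouridine and compound at 37 °C preceded detection. Luciferase was quantified via ONE-Glo luminescence; loss of signal denotes inhibition.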
DT40 TDP1 CPT: qHTS for Inhibitors of human tyrosyl-DNA phosphodiesterase 1 (TDP1): qHTS in cells in presence of CPT. Potency, µM (series often up to 46.2 µM), for the others: at the highest dose activity change, negative = growth inhibition, most hits filed as inhibitors. 420,000 compounds, 12% hits. chicken DT40 Tdp1-/-;hTDP1 cells + 20 nM CPT, ATP luminescence, 48 h; note: potency is the fitted concentration of half-maximal effect; nearly all actives have a fitted effect of over 55% in size
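Chicken DT40 Tdp1-/- cells complemented with human TDP1, 400 cells/well, exposed to compounds plus 20 nM camptothecin for at least 48 h at 37 C; viability read as ATP content by CellTiter-Glo luminescence.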
Giardia killer: Small Molecules that selectively kill Giardia lamblia: qHTS; Giardia lamblia trophozoite viability; activity change, % at 7.66 µM, hits read low; 340,000 compounds, 0.15% hits; AID 540267, 2011; in the data active = activity change below about -80%; inconclusive = between about -30% and that limit;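 note: parasites exposed to compound for two days anaerobically before the ATP read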
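Trophozoites 100 cells/well + cpd; 48 hrs, 37 deg C, anaerobic. ATPLite 1-Step added, 15-30 min RT, luminescence read (ATP-based viability).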
An asterisk follows results filed as active; ? = inconclusive; . = no result shown. This is a sample that favours compounds with a hit; in the whole collection about 19% have one here. Unless noted, calls come from the whole dose curve; as a rule, active = well fitted curve in the direction sought with a large enough effect; inconclusive = small, poorly fitted or top-dose-only effect, or another doubt; inactive = no such curve, though single readings can be large; an effect the other way counts as inactive or inconclusive. % is set by controls: 0 for no effect and ±100 for the full control effect.

SMILES	TDP1 cell noCPT	TDP1 block	IL-1B inflam inh	ELG1 DNA repair	DT40 TDP1 CPT	Giardia killer
CCCC(=O)NC(C)c1nc2ccccc2n1Cc1ccccc1 (centres undefined)	?	0%	.	.	-17%	.
Cc1ccc(Cn2c(C)c(CNC3CCCCC3)c(C(=O)O)c2C)cc1	-8%	3%	.	.	0%	.
Cc1ccc(NC(=O)CSc2nnc(CNC(=O)c3ccco3)o2)cc1Cl	20%	1%	12	11%	-8%	3
CN(CC(=O)Nc1ccc(F)c(Cl)c1)S(=O)(=O)c1cccc2nsnc12	18µM*	-2%	-22	-22%	21µM*	-9
Cc1cccc(NC(=O)CSc2cn(CC(=O)N3CCC(C)CC3)c3ccccc23)c1C	9.2µM*	-5%	.	.	23µM*	.
COc1ccc(CNC(=O)c2ccc(Cn3cc(Cl)cn3)o2)cc1	-16%	.	-13	-5%	7%	-15
Fc1ccc(NCc2ccccc2-c2nnc(-c3ccccc3Cl)o2)cc1Cl	?	0%	.	.	?	.
O=C(CSc1nnc(C23CC4CC(CC(C4)C2)C3)o1)Nc1ccc(N2CCOCC2)c(Cl)c1	18µM*	0%	18	-7%	?	-11
CN(c1ccccc1)S(=O)(=O)c1cccc(C(=O)Nc2ccc(N3CCOCC3)cc2)c1	18µM*	0%	?	18µM*	?	1
CNc1nnc(-c2cc3cc(Cl)ccc3oc2=O)s1	1%	2%	-7	?	-21%	0
CCN(CC)CCN(Cc1cc2cc3c(cc2[nH]c1=O)OCO3)C(=S)NCCOC	3%	.	-28	11%	-9%	-4
O=C(/C=C/c1cccs1)Nc1ccc(N2CCOCC2)c(S(=O)(=O)Nc2ccccc2Cl)c1	23µM*	-3%	?	?	?	-27
CCOC(=O)CC1(CC)Oc2ccccc2N1S(=O)(=O)c1ccc(C)cc1 (centres undefined)	?	.	1	.	23µM*	.
CC(C)(C)[C@H]1COC(=O)CC/C=C\C[C@@H](CC(=O)N(CCO)Cc2ccccc2)C(=O)N1	5%	-1%	-9	?	-11%	-7
COc1ccc(-n2c(C)nc3c(cnn3-c3ccc(C)c(C)c3)c2=O)cc1Cl	?	2%	.	.	?	.
O=C(Nc1ccc2nc(SCC(=O)N3CCc4ccccc43)sc2c1)c1ccc(Cl)cc1	12µM*	-3%	.	.	9.2µM*	.
CCN(C(=O)COC(=O)c1cc2c(s1)CCC(C)C2)c1c(N)n(Cc2ccccc2)c(=O)[nH]c1=O (centres undefined)	?	.	-26	.	16µM*	21
CCN(CC)S(=O)(=O)c1ccc2c(c1)nc(CN(C)C(=O)Nc1ccc(F)cc1)n2C	?	4%	.	.	?	.
Cc1cc(C)c(Cn2c(=O)n(CCCC(=O)NCc3ccco3)c(=O)c3ccccc32)c(C)c1	18µM*	.	0	.	?	1
CCCNC(=O)N(C)C[C@H]1Oc2cc(Br)ccc2S(=O)(=O)N([C@@H](C)CO)C[C@@H]1C	1%	.	3	.	-15%	.
CCn1c(C(=O)N2CCc3ccccc3C2)cc2sccc21	?	7%	-1	9%	?	-11
O=C(CN1CCOCC1)N/N=C/C(Br)=C\c1ccccc1	10µM*	2%	?	?	12µM*	3
COc1ccc(C(=O)CCN2CCCCCC2)cc1	3.2µM*	5%	-4	11%	3.2µM*	-4

Source: PubChem (National Center for Advancing Translational Sciences (NCATS))
